The results in this text go back to the antibiotic and cytotoxicity screens of Wong et al. (2023).

Structures are written as SMILES. About 3,300 (8.5%) of roughly 39,000 compounds were called active. For the sample, actives were picked, then their nearest neighbours and some compounds at random.

This experiment deals with HepG2. As to the kind of experiment: cytotoxicity call (relative viability < 0.9). The settings on record: 10 µM.
In the case of `CN(C)CCCN1C(=O)[C@@H]2[C@@H](C1=O)[C@@H]1C=C[C@@H]2C1`, the cytotoxicity call was “inactive”. In the case of `COCC#Cc1ccc2c(c1)O[C@H](CN(C)C(=O)C1CCCCC1)[C@@H](C)CN([C@@H](C)CO)S2(=O)=O` it was “inactive”; in that of `CO[C@H]1CN(C)C(=O)c2ccc(NC(=O)Nc3ccccc3F)cc2OC[C@H](C)N(Cc2ccccc2C(=O)O)C[C@@H]1C`, “inactive”; in that of `Cc1noc(C)c1NC(=O)N(C)C[C@@H]1Oc2ncc(C#CCN(C)C)cc2C(=O)N([C@@H](C)CO)C[C@H]1C`, “inactive”. The value for `C[C@@H]1CCCCO[C@@H](CN(C)C(=O)Nc2ccccc2)[C@@H](C)CN([C@H](C)CO)C(=O)c2cc(NC(=O)CCCCCC(=O)Nc3ccccc3N)ccc2O1` was “inactive”; that for `COc1ccc(NC(=O)Nc2ccc3c(c2)C(=O)N([C@@H](C)CO)C[C@H](C)[C@@H](CN(C)Cc2ccc(Cl)c(Cl)c2)O3)cc1` was “inactive”; that for `C[C@@H]1CN([C@H](C)CO)C(=O)c2cc(NS(=O)(=O)c3ccc(Cl)cc3)ccc2O[C@H]1CN(C)C(=O)Nc1ccc(C(F)(F)F)cc1` was “inactive”. The value for `O=C(O)C[C@@H]1C=C[C@@H](NC(=O)c2ccncc2)[C@H](CO)O1` was “inactive”; that for `COCC#Cc1ccc([C@@H]2[C@H]3CN(C(=O)c4ccncc4)CC(=O)N3[C@H]2CO)cc1` was “inactive”. For `C[C@@H]1COCCC(=O)N1`, the cytotoxicity call was “inactive”. The value for `C[C@H]1CN([C@@H](C)CO)C(=O)c2cc(NC(=O)C3CC3)ccc2O[C@@H]1CN(C)C(=O)NC1CCCCC1` was “inactive”; that for `C/C=C(/C)C(=O)O[C@H]1[C@@H](OC(C)=O)[C@@]2(CO)[C@@H](O)C[C@@]3(C)C(=CC[C@H]4[C@@]5(C)CC[C@@H](O[C@H]6O[C@H](C(=O)O)[C@@H](O[C@H]7O[C@@H](CO)[C@@H](O)[C@@H](O)[C@@H]7O)[C@@H](O)[C@@H]6O[C@H]6O[C@@H](CO)[C@@H](O)[C@@H](O)[C@@H]6O)[C@@](C)(CO)[C@@H]5CC[C@]43C)[C@@H]2CC1(C)C` was “active”; that for `CCC(=O)N[C@H]1CC[C@@H](CC(=O)OC)O[C@@H]1CO` was “inactive”.

In the case of `CS(=O)(=O)CS(=O)(=O)C1=C(N2CCOCC2)C2CCN1CC2`, the cytotoxicity call was “inactive”. Consider `CN1CCC(=C2c3ccccc3CC(=O)c3sccc32)CC1.O=C(O)C=CC(=O)O`, for which the cytotoxicity call was “inactive”. For the compound `CC(C)CCCC(C)C1CCC2C3CC(=O)C4CC(O)CCC4(C)C3CCC12C` (stereo not drawn) [5alpha-CHOLESTAN-3beta-OL-6-ONE ], the cytotoxicity call is “inactive”. Take `C[C@@H]1CN([C@H](C)CO)C(=O)c2cc(NC(=O)Cc3ccccc3)ccc2O[C@@H](C)CCCCO[C@H]1CN(C)Cc1ccccc1`: the cytotoxicity call was “inactive”. The value for `CON=C(C(=O)NC1C(=O)N2C(C(=O)O)=C(C[N+]3(C)CCCC3)CSC12)c1csc(N)n1.[Cl-]` (stereo not drawn) was “inactive”; that for `C=CCOC(=O)[C@@H]1[C@H]2C(=O)O[C@H](c3ccccc3)[C@H](c3ccccc3)N2[C@H](c2ccc(OCCOC(=O)[C@H]3C[C@H]4C(=O)N5CCC[C@H]5C(=O)N4[C@H]3c3ccc(O)cc3)cc2)[C@@]12C(=O)Nc1ccccc12` was “inactive”. In the case of `C[C@@H]1CCCCO[C@@H](CN(C)Cc2ccc(C(F)(F)F)cc2)[C@@H](C)CN([C@@H](C)CO)C(=O)c2cc(NS(=O)(=O)c3cn(C)cn3)ccc2O1` it was “inactive”. In the case of `C[C@@H]1CN([C@H](C)CO)C(=O)Cc2cc(NS(=O)(=O)c3cn(C)cn3)ccc2O[C@@H]1CN(C)CC1CCCCC1` it was “inactive”; in that of `O=C(C[C@@H]1C=C[C@@H](NS(=O)(=O)c2ccc(F)cc2)[C@@H](CO)O1)NCCN1CCCCC1`, “inactive”; in that of `Cc1noc(C)c1S(=O)(=O)Nc1ccc2c(c1)C(=O)N([C@@H](C)CO)C[C@H](C)[C@@H](CN(C)C(=O)NC(C)C)O2`, “inactive”.

In the case of `COc1ccc(CN(C)C[C@H]2OCCCC[C@H](C)Oc3ccc(NC(=O)NC(C)C)cc3C(=O)N([C@@H](C)CO)C[C@@H]2C)cc1`, the cytotoxicity call is “inactive”.

As to `C[C@H](CO)N1C[C@H](C)[C@@H](CN(C)C(=O)Cc2cccnc2)Oc2cc(-c3cncnc3)ccc2S1(=O)=O`, the cytotoxicity call is “inactive”.

Consider `C[C@H](CO)N1C[C@H](C)[C@@H](CN(C)Cc2ccc(C(=O)O)cc2)Oc2c(NC(=O)C3CC3)cccc2C1=O`, for which the cytotoxicity call is “inactive”. In the case of `C[C@@H]1CN([C@@H](C)CO)C(=O)c2cc(NC(=O)Nc3ccc4c(c3)OCO4)ccc2O[C@@H](C)CCCCO[C@@H]1CN(C)Cc1ccc2c(c1)OCO2` it was “inactive”; in that of `C[C@@H]1O[C@@H](OC[C@H]2O[C@@H](Oc3c(-c4ccc(O)cc4)oc4cc(O)cc(O)c4c3=O)[C@H](O)[C@@H](O)[C@@H]2O)[C@H](O)[C@H](O)[C@H]1O`, “inactive”; in that of `COC(=O)C1(C)CCCC2(C)c3ccc(O)c(C(C)C)c3CCC12` (stereo not drawn), “active”.

`C[C@@H]1CC[C@@]2(OC1)O[C@H]1C[C@H]3[C@H]4CC=C5C[C@@H](O[C@@H]6O[C@H](CO)[C@@H](O[C@@H]7O[C@@H](C)[C@H](O)[C@@H](O)[C@H]7O[C@@H]7O[C@@H](C)[C@H](O)[C@@H](O)[C@H]7O)[C@H](O)[C@H]6O)CC[C@]5(C)[C@@H]4CC[C@]3(C)[C@H]1[C@@H]2C`: the cytotoxicity call is “active”. In the case of `C[C@@H]1CC[C@@]2(OC1)O[C@H]1C[C@H]3[C@H]4C[C@@H](O)[C@H]5C[C@@H](O[C@@H]6O[C@H](CO)[C@H](O[C@@H]7O[C@H](CO)[C@@H](O)[C@H](O[C@@H]8OC[C@@H](O)[C@H](O)[C@H]8O)[C@H]7O[C@@H]7O[C@H](CO)[C@@H](O)[C@H](O)[C@H]7O)[C@H](O)[C@H]6O)[C@H](O)C[C@]5(C)[C@@H]4CC[C@]3(C)[C@H]1[C@@H]2C` it was “active”. In the case of `C[C@@H]1O[C@@H](O[C@@H]2[C@@H](O)[C@@H](O[C@@H]3O[C@@H](CO)[C@H](O)[C@H]3O)[C@H](OC(=O)[C@]34CCC(C)(C)C[C@H]3C3=CC[C@H]5[C@@]6(C)C[C@H](O)[C@H](O[C@@H]7O[C@@H](C)[C@H](O)[C@@H](O[C@@H]8OC[C@@H](O)[C@H](O)[C@H]8O[C@@H]8O[C@H](CO)[C@@H](O)[C@H](O)[C@H]8O)[C@H]7O)[C@@](C)(CO)[C@@H]6CC[C@@]5(C)[C@]3(C)C[C@H]4O)O[C@H]2C)[C@H](O)[C@H](O)[C@H]1O` it was “active”; in that of `C[C@@H]1CN([C@@H](C)CO)C(=O)c2cc(NS(=O)(=O)c3ccc(Cl)cc3)ccc2O[C@@H](C)CCCCO[C@@H]1CN(C)C(=O)Nc1ccc(C(F)(F)F)cc1`, “inactive”. The value for `C[C@H]1CN([C@@H](C)CO)C(=O)c2ccccc2-c2ccccc2CO[C@H]1CN(C)Cc1ccc(-c2ccccc2)cc1` was “inactive”; that for `N[C@@H](COCc1ccccc1)C(=O)O` was “inactive”.

With `Cc1noc(C)c1S(=O)(=O)N(C)C[C@H]1Oc2ccc(NS(=O)(=O)c3cn(C)cn3)cc2CC(=O)N([C@@H](C)CO)C[C@H]1C`, the cytotoxicity call was “inactive”. On to `C=CCOC[C@H]1NCCc2c1nnn2CC`, for which the cytotoxicity call was “inactive”. In the case of `C[C@@H]1CCCCO[C@@H](CN(C)C(=O)Nc2ccc(C(F)(F)F)cc2)[C@H](C)CN([C@H](C)CO)C(=O)c2cc(N(C)C)ccc2O1` it was “active”; in that of `COC(=O)C1C(O)CCC2CN3CCc4c([nH]c5ccccc45)C3CC21` (stereo not drawn), “inactive”; in that of `COc1ccccc1C(=O)Nc1ccc2c(c1)C(=O)N(C)[C@@H]1CC[C@H](CC(=O)NCc3ccc(Cl)c(Cl)c3)O[C@@H]1CO2`, “inactive”.

With `CC[C@@](C)(Nc1n[nH]c(=O)[nH]c1=O)C(=O)O`, the cytotoxicity call was “inactive”. The value for `CCO/C(O)=C1/C(=O)CN(C)C1=O` was “inactive”; that for `C[C@H]1CN([C@@H](C)CO)C(=O)Cc2cc(NC(=O)NC3CCCCC3)ccc2O[C@@H]1CN(C)S(=O)(=O)c1cn(C)cn1` was “inactive”.

On to `C[C@H]1CN([C@@H](C)CO)C(=O)c2cc(NC(=O)Nc3ccc(C(F)(F)F)cc3)ccc2O[C@H]1CN(C)Cc1ccc(C(F)(F)F)cc1`, for which the cytotoxicity call is “inactive”. The value for `Cc1noc(C)c1S(=O)(=O)Nc1ccc2c(c1)CC(=O)N([C@H](C)CO)C[C@H](C)[C@H](CN(C)Cc1ccc(-c3ccccc3)cc1)O2` was “inactive”; that for `COc1c(O)cc2oc3cc(O)c(CC=C(C)C)c(O)c3c(=O)c2c1CC=C(C)C` [alpha-MANGOSTIN ] was “active”; that for `C[C@H]1CN([C@@H](C)CO)C(=O)Cc2cc(NC(=O)Nc3ccc(C(F)(F)F)cc3)ccc2O[C@@H]1CN(C)Cc1ccccc1` was “inactive”.

In the case of `Cc1noc(C)c1S(=O)(=O)Nc1ccc2c(c1)CC(=O)N([C@H](C)CO)C[C@H](C)[C@H](CN(C)S(=O)(=O)c1ccc(Cl)cc1)O2`, the cytotoxicity call is “inactive”. The value for `C[C@@H]1CCCCO[C@H](CN(C)Cc2ccc(C(F)(F)F)cc2)[C@H](C)CN([C@@H](C)CO)C(=O)c2cc(NS(=O)(=O)c3ccc(F)cc3)ccc2O1` was “inactive”; that for `C[C@@H]1CN([C@@H](C)CO)C(=O)c2cc(NC(=O)Nc3ccc(F)cc3)ccc2O[C@H]1CN(C)Cc1ccc(C(F)(F)F)cc1` was “active”. The value for `CCc1nc2ccc(C(=O)N3CCN(S(=O)(=O)CC)CC3)cn2c1N(CC)C(=O)CCC1CCCC1` was “inactive”; that for `COc1ccc(S(=O)(=O)N(C)C[C@@H]2Oc3ccc(NS(=O)(=O)c4ccc(C)cc4)cc3C(=O)N([C@H](C)CO)C[C@H]2C)cc1` was “inactive”; that for `CCCCCS(=O)(=O)CCCCCCCCCCn1c(-c2ccc(O)cc2)c(C)c2cc(O)ccc21` was “active”. In the case of `Cc1noc(C)c1S(=O)(=O)Nc1cccc2c1O[C@H](CN(C)Cc1ccncc1)[C@H](C)CN([C@@H](C)CO)C2=O`, the cytotoxicity call was “inactive”. Turning to `COCCNC(=O)C[C@@H]1CC[C@H]2[C@@H](COC[C@@H](O)CN2S(=O)(=O)c2ccccc2C)O1`, the cytotoxicity call was “inactive”. In the case of `CS(=O)(=O)N1C[C@H](O)COC[C@@H]2O[C@@H](CC(=O)NCc3ccccc3)CC[C@H]21` it was “inactive”; in that of `CO[C@H]1CN(C)C(=O)c2cc(NS(=O)(=O)c3ccccc3)ccc2OC[C@@H](C)N(C(=O)NC(C)C)C[C@H]1C`, “inactive”; in that of `COc1ccc(S(=O)(=O)Nc2ccc3c(c2)C(=O)N([C@H](C)CO)C[C@@H](C)[C@@H](CN(C)C(=O)C2CCCCC2)OCCCC[C@H](C)O3)cc1`, “inactive”. In the case of `Cc1ccc(S(=O)(=O)N[C@H]2CC[C@H](CC(=O)N3CCC(Cc4ccccc4)CC3)O[C@@H]2CO)cc1` it was “inactive”; in that of `C[C@@H]1CN([C@@H](C)CO)C(=O)c2cccc(NC(=O)c3ccc(-c4nccs4)cc3)c2O[C@H]1CN(C)S(=O)(=O)c1ccc(Cl)cc1`, “inactive”; in that of `COc1ccc(NC(=O)Nc2ccc3c(c2)C(=O)N([C@H](C)CO)C[C@@H](C)[C@H](CN(C)Cc2ccc(C(F)(F)F)cc2)O3)cc1`, “active”. Consider `CC(=O)OC1CCC2(C)C(CCC3(C)C2CC=C2C4CC(C)(C)CCC4(C(=O)O)CCC23C)C1(C)C` (stereo not drawn), for which the cytotoxicity call was “inactive”. In the case of `CCCNC(=O)N1C[C@H](O)COC[C@H]2O[C@H](CC(=O)NCCCN3CCOCC3)CC[C@@H]21` it was “active”.
